From PubChem
Only some compounds are listed: those with a hit (about 4.3% of all), similar ones and a draw of the others.
UBC13 polyUb: inhibitors of human UBC13 polyubiquitin chain formation; TR-FRET; AID 485273; P61088; inhibition, % at 20 µM; hit rate 0.47% among 330,000; in the data active = inhibition above about 45%, passing the limit was not always enough
Target sequence (P61088 whole entry, looked up): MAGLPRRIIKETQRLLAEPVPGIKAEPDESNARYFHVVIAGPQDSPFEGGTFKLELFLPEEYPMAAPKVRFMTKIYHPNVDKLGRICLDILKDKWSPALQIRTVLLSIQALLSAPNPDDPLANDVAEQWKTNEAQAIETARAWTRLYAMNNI
CR mimetic SO: yeast age-related superoxide inhibition as caloric restriction mimetic. superoxide response (% of plate mean), % at 10 µM. S. cerevisiae aged cells, superoxide DHE fluorescence; stronger effect = lower value. hit rate 0.18% among 330,000;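 active = superoxide response under a set limit, about three screen SD below normal, cut at about 65% in these data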;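 note: yeast aged for seven days with compound at 30 °C before DHE staining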
NALP1 inh: blocks the NALP1 inflammasome reconstituted in yeast. hit rate 0.61% among 280,000. S. cerevisiae NALP1/ASC/caspase-1 growth, X-gal OD620, 72 h. inhibition, % at 10 µM; in the data active = inhibition mostly above about 24%, no sharp cut-off; inactive = mostly below about 32%
NR3A LBD binder: modulates the human NR3A ligand-binding domain | hit rate 2.5% among 340,000 | NR3A LBD differential scanning fluorimetry, Tm shift; 0% = protein alone, 100% = glycine-bound protein | AID 1259313 | Tm shift relative to glycine control, % at 25 µM;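 active = melting temperature shift of at least 10% of the positive control shift, at one fixed dose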
dFosB activator: enhances mouse delta FosB homodimer DNA binding. P13346. purified delta FosB, TAMRA-CDK5 oligo fluorescence polarization; percent of positive-control signal above neutral wells. activation, % at 25 µM. hit rate 0.99% among 340,000;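 active = mean activation above about 17%, with every replicate also reaching it, limit read from the data, passing the limit was not always enough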
Target sequence (P13346 whole entry, looked up): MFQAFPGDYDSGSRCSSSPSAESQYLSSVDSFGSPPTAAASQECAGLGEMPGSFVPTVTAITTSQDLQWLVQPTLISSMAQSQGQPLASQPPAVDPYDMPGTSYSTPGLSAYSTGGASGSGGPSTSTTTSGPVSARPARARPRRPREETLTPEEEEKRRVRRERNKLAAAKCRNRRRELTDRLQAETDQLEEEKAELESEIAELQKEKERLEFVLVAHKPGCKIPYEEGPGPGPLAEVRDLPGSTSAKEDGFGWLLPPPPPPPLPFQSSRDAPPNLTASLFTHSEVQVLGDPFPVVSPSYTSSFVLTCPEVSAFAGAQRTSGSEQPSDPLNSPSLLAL
Of the large screens only hits and unclear results are named; the others gave an inactive call.

Fc1ccc(NC(=S)Nc2ccc(F)c(Cl)c2)cc1Cl	NR3A LBD binder 12
CCCc1cc(=O)[nH]c(Nc2ccc(O)cc2)n1	NR3A LBD binder 10.0
CCCN1CCC(NC(=O)Cc2cccc(C)c2)CC1	none
COc1cccc(NC(=O)CN(C)C(=O)c2cn(-c3ccccc3)nc2-c2cccs2)c1	NR3A LBD binder 14.1 (no result: NALP1 inh)
COc1cccc(/C=C2\SC(=O)NC2=O)c1OCc1ccc(C(=O)O)cc1	NR3A LBD binder 15
S=C(NCc1ccccc1)Nc1ccc2cn[nH]c2c1	none (no result: NALP1 inh)
CCC1(CC)NC(=O)N(CC(=O)OCc2nc3cc(C(=O)OC)ccc3c(=O)[nH]2)C1=O	none (no result: NALP1 inh)
O=C(Nc1ccc(C(=O)O)cc1)/C(=C\c1ccc2c(c1)OCO2)NC(=O)c1ccccc1	none
NCCCCCc1cn([C@@H](CCC(=O)O)C(=O)NCCCCCCCCCCC(=O)N2CCNCC2)nn1	none (no result: NALP1 inh)
COc1cccc(N/C(SCc2ccccc2Cl)=C(/C#N)C(=O)NCc2cccs2)c1	NR3A LBD binder 13
COCCn1c(-c2ccc(-c3ccc([N+](=O)[O-])cc3Br)o2)nc2c1c(=O)[nH]c(=O)n2CC(C)C	NALP1 inh 22.5
C[N+]1(CC2COC3(CCCCC3)O2)CCCC1 (stereo not given)	none
O=C(NCC(=O)N1CCN(c2ccccc2O)CC1)c1cccs1	none (no result: NALP1 inh)
CC(=O)Nc1ccc(SC[C@H](CC(C)C)N2CCN(CC(C)C)CCC2=O)cc1	NR3A LBD binder 13
COc1cccc(N2CN(CCc3ccccc3)CNC2=S)c1	none (no result: dFosB activator)
COc1cc2ccccc2cc1C(=O)N/N=C/c1ccc2c(c1)OCO2	NR3A LBD binder 11.5
CC(=O)Nc1cccc(OCC(=O)NS(=O)(=O)c2ccc(C)cc2)c1	none
COc1ccc(NC(=O)CN(C)C(=O)c2ccc(S(=O)(=O)Nc3ccccc3F)cc2)cc1	none (no result: NALP1 inh)
CCOc1cc(/C=N/NC(=O)c2nnn(-c3nonc3N)c2C)ccc1OCc1cccc(F)c1	NR3A LBD binder 26
O=C(OCC(=O)N1CCN(C(=O)COC(=O)c2ccc(O)cc2O)CC1)c1ccc(O)cc1O	none (no result: NALP1 inh)
COC(=O)c1ccc2c(=O)n(CCCCCC(=O)O)c(=S)[nH]c2c1	none
CN(CC(=O)Nc1cccc(F)c1)C(=O)c1cn(-c2ccccc2)nc1-c1cccs1	NR3A LBD binder 23.0
CCCCNS(=O)(=O)NC(=O)C1=C(N2CCCC2)COC1=O	none (no result: NALP1 inh)
COc1cccc(C(=O)/C=C/Nc2ccc(S(=O)(=O)Nc3ccc(C(C)=O)cc3)cc2)c1	NR3A LBD binder 24
COc1ccc(C(=O)Nc2ccccc2C(=O)Nc2ccncc2)cc1	none
COc1ccccc1NS(=O)(=O)c1ccc(C(=O)N2CCCCCCC2)cc1	none (no result: NALP1 inh)
COc1cc(/C=N/NC(=O)c2cc(-c3cccc(Br)c3)nc3ccccc23)cc(OC)c1O	NR3A LBD binder 13.0 (no result: NALP1 inh)
Cc1nc2ccccn2c1C(=O)/C=C/c1ccc(F)cc1	NR3A LBD binder 13
Cn1c(SCC(=O)NC2CC2)nnc1-c1ccc(Cl)cc1	none (no result: NALP1 inh)
CCCN(CCC)S(=O)(=O)c1ccc(C(=O)OCCN2C(=O)c3cccc4c(N5CCOCC5)ccc(c34)C2=O)cc1	NR3A LBD binder 17.4
CC(C)CN(C(=O)c1cc(=O)[nH]c2ccccc12)c1c(N)n(Cc2ccccc2)c(=O)[nH]c1=O	NR3A LBD binder 11 (no result: NALP1 inh)
O=C(Nc1ccc(Cl)cc1)Nc1nnc(-c2ccncc2)s1	NR3A LBD binder 20 (no result: UBC13 polyUb)
Cc1ccc(N(C)S(=O)(=O)c2c[nH]c3ccc([N+](=O)[O-])cc23)cc1	NR3A LBD binder 117
COc1cccc(NC(=O)Cn2c(=O)n(CCCC(=O)NCc3ccco3)c(=O)c3ccccc32)c1	none (no result: UBC13 polyUb, CR mimetic SO)
CCOc1cccc(C=NNc2ccc(S(=O)(=O)Nc3ccccc3C(=O)O)cc2[N+](=O)[O-])c1O	NR3A LBD binder 16.7 (no result: NALP1 inh)
Fc1ccc(-c2csc3ncnc(N4CCc5ccccc5C4)c23)cc1	NR3A LBD binder 11
CC(C)(C)c1ccc(C(=O)NCCN2CCOCC2)cc1	none (no result: NALP1 inh)
O=C(CSc1nc(C(F)(F)F)cc(=O)[nH]1)N1CCC(Cc2ccccc2)CC1	NR3A LBD binder 13 (no result: NALP1 inh)
O=C(OC1CCOC1=O)c1cc(-c2cccs2)nc2ccccc12 (stereo not given)	none
N#Cc1c(NC(=S)NC(=O)Cc2cccs2)sc2c1CCCCC2	NR3A LBD binder 20
O=C(Nc1ccc(Cl)c(Cl)c1)O/N=C/c1ccncc1	NR3A LBD binder 29
CCOC(=O)c1c(-c2ccc(C)cc2)csc1NC(=O)C1CCCO1 (stereo not given)	NR3A LBD binder 10
COc1ccccc1-c1cc(C(=O)NC(C)C)no1	none
O=C(CC(=O)c1ccccc1O)c1cccc(F)c1	NR3A LBD binder 23
COc1ccccc1C(=O)N/N=C/c1ccc2c(c1)OCO2	none
CCOC(=O)N1CCN(C(=O)c2ccc3c(c2)N(CC)CCS3)CC1	none
COc1cc(CNCCO)cc(Cl)c1OCc1ccc(Cl)cc1Cl	NALP1 inh 38
CCc1cc(=O)oc2cc(OCC(=O)N3CCC[C@H]3C(=O)O)ccc12	none
CC(C)(C)c1cc(NC(=O)c2ccc(OC3CCCC3)cc2)no1	NR3A LBD binder 15
COc1ccc(C(=O)O)cc1S(=O)(=O)N1CCN(Cc2ccc3c(c2)OCO3)CC1	none (no result: NALP1 inh)
COCCCN1C(=O)C(=O)/C(=C(/O)c2ccc(OC)cc2)C12C(=O)N(C)c1ccccc12 (stereo not given)	NALP1 inh 39.3
COC(=O)c1sccc1NC(=O)Nc1ccc(Cl)c(Cl)c1	none
COc1cc(OC)c2ccc(=O)oc2c1C(CCN1CCCC1)c1ccc(N(C)C)cc1 (stereo not given)	none
Cc1ccccc1Nc1nc(-c2sc(NC(=O)c3cccc(Cl)c3)nc2C)cs1	none (no result: NR3A LBD binder, dFosB activator)
CCOC(=O)C1=C(c2ccccc2)N=c2s/c(=C\c3cccc(O)c3)c(=O)n2C1c1cccs1 (stereo not given)	NR3A LBD binder 14
COc1ccc(CCNC(=O)c2cc(COc3c(C)cccc3C)on2)c(OC)c1	none
O=C(Nc1cccc(S(=O)(=O)N2CCCCC2)c1)C1COc2ccccc2O1 (stereo not given)	none (no result: NALP1 inh)
CC(C)(C)C(=O)NNC(=O)c1cc2sccc2s1	none
Cc1nn(Cc2ccc(Cl)cc2)c(C)c1NC(=O)C(c1ccccc1)c1ccccc1	none
CC(NCc1cccnc1)c1ccccc1 (stereo not given)	none
CCc1nnc(NC(=O)CCN2C(=O)c3ccccc3C2=O)s1	none
COC(=O)COc1cccc(NS(=O)(=O)c2ccc(NC(C)=O)cc2)c1	NR3A LBD binder 14
Cc1nnc(SCCC(=O)Nc2ccccc2Cl)o1	none
Cc1ccccc1C(=O)NC(=S)NCC(=O)c1ccccc1	none
CCOc1ccc(-c2c(C(=O)N/N=C/c3ccc(OC(C)C)cc3)nnn2-c2nonc2N)cc1	NR3A LBD binder 11.0
